Reference: the supplement of paper PMC6555819

Assays:
Assay in all cases: PBM binding z-score (relative to random genomic background probes); higher = stronger binding; sequences stand for … in GC…GCGATTGACAGCGTAGAATGAAGG
[1] = test system: RARb homodimer (NR concentration 270 nM)
Summary of the method: (§1)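 Each nuclear receptor dimer, without ligand, was incubated for 1 h on custom Agilent 4×180K protein-binding microarrays. Binding was detected with antibodies against each partner (one per run), and scanned fluorescence was regression-normalized. The binding z-scores are referenced to random human genomic background probes.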

[2] = test system: RARg:RXRa (NR concentration 270 nM, RXRa partner concentration 90 nM)
Summary of the method: as §1

[3] = test system: RARg homodimer (NR concentration 270 nM)
Summary of the method: as §1

[4] = test system: RXRa DBDmut IVT, anti-RXR (DBD mutation: RXRa K156A/R161A, NR concentration 90 nM)
Summary of the method: as §1

[5] = test system: RXRa homodimer (NR concentration 180 nM)
Summary of the method: as §1

[6] = test system: THRa:RXRa (NR concentration 90 nM, RXRa partner concentration 90 nM)
Summary of the method: as §1

[7] = test system: THRa homodimer (NR concentration 90 nM)
Summary of the method: as §1

[8] = test system: VDR homodimer (NR concentration 270 nM)
Summary of the method: as §1

Sequence	PBM binding z-score [1]	PBM binding z-score [2]	PBM binding z-score [3]	PBM binding z-score [4]	PBM binding z-score [5]	PBM binding z-score [6]	PBM binding z-score [7]	PBM binding z-score [8]
ATCGAAAGGTCGAAGGCGAGTATACCCACCCGAA	2.23	3.79	3.68	0.777	3.64	1.75	-0.359	0.879
GCTGTTAGGTCAACTGATGGTCAGCTAAAGCTCG	3.65	5.62	5.67	2.11	3.51	3.62	2.59	0.277
CGTCCAAGGTCAAGGTAAGTGAAAGAGACTCGAA	4.02	6.03	7.08	3.26	5.48	3.97	2.14	1.56
ATCTCTAGGTAAAGAAAGTTCAGTGAATGCAAAT	2.33	1.43	1.59	0.781	0.876	1.22	0.318	1.71
GCGATTGGGGCATCAGCAGGTTACCATAACTTAA	0.917	0.779	0.543	0.393	0.323	1.03	0.429	-0.374
GCGACTGGGGCAAAGCAGGTTACGATAAGGTTGG	1.04	0.351	0.644	-0.265	0.354	2.97	0.0259	-0.24
CCGACTGGGGTAAAGGTTACCATACTCAGTACGA	1.83	2.51	1.44	0.246	3.27	2.05	-0.0216	0.207
